Assay results: PubChem BioAssay AID651813 (National Center for Advancing Translational Sciences (NCATS), 2012)
About 1,100 (52%) of roughly 2,100 compounds were called active. About 27% were inconclusive and are not listed. The set was probably picked from earlier hits. This is one part of the list. Values without a mark were called inactive. Calls come from the whole dose curve; as a rule, active = well fitted inhibition curve with a large enough effect; inconclusive = small, poorly fitted or top-dose-only effect; inactive = no such curve, though single readings can be large or run the other way.

Each compound was assayed against DNA dC->dU-editing enzyme APOBEC-3G (Homo sapiens) (UniProt Q9HC16) (assay: qHTS for inhibitors of Vif-A3G interactions: Cherry picks counterscreen). Conditions: HeLa A3G-eYFP + Vif (tagged APOBEC3G with the HIV-1 protein that degrades it), eYFP fluorescence, 24 h.
Method in brief: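 Readout is eYFP fluorescence (488 nm excitation, 500-530 nm emission) measured on Acumen Explorer after 24 h compound exposure, several concentrations, at 37 deg C. Cells: HeLa stably co-expressing Vif and C-terminally eYFP-tagged A3G; MG132 positive control.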
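Note: hits raise yellow fluorescence by blocking Vif-driven A3G-eYFP degradation; nearly all actives have a fitted effect of over 70% in size.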
Potency is the fitted concentration of half-maximal effect.
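Throughout, for max response: max response given as percent of control signal.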

Chain of DNA dC->dU-editing enzyme APOBEC-3G (Homo sapiens) (Q9HC16 whole entry, looked up): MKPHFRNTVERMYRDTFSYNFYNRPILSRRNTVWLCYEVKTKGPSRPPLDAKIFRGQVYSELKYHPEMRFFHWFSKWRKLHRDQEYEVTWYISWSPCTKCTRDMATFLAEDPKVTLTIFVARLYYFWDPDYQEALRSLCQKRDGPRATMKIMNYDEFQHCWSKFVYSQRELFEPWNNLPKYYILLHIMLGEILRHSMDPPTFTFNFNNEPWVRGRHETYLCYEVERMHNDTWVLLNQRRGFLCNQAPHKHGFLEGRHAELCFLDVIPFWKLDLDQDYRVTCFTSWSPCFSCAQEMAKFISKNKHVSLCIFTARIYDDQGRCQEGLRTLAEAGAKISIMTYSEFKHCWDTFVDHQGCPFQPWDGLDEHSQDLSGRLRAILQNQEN

| Compound | Potency | max response |
| --- | --- | --- |
| CN(C)c1ccc2nc3c(=O)[nH]c(=O)nc-3n(CC(O)C(O)C(O)CO)c2c1 (configuration not stated) | – | 0.486% |
| CCOC(=O)c1cc(-c2ccccc2C)n(CC2CC(c3ccc(OC)cc3)=NO2)n1 (configuration not stated) | – | -3.65% |
| CCCn1c(SCC(=O)Nc2ccccc2OC)nnc1-c1ccco1 | 17.7 µM (active) | – |
| NNC(=O)c1oc2nc(-c3ccccc3)cc(-c3ccco3)c2c1N | 18.4 µM (active) | – |
| Cc1cccc(C=Nc2ccccc2C(N)=O)c1 | 9.94 µM (active) | – |
| C=CCNc1nc(-c2ccccc2)c(C(=O)OCC)cc1C#N | 7.04 µM (active) | – |
| Cc1cccc2cc3c(N)c(C(=O)N4CCCc5ccccc54)sc3nc12 | 9.2 µM (active) | – |
| Cc1ccc(C)c(C2NC(=O)c3ccccc3N2)c1 (configuration not stated) | 7.9 µM (active) | – |
| C=CCN=c1scc(-c2ccc(F)cc2)n1/N=C/c1ccccn1 | – | -11.2% |
| O=C(/C=C/c1ccc(Cl)cc1)c1ccc([N+](=O)[O-])o1 | 12.5 µM (active) | – |
| CN(C)c1ccc(/C=C/C=C/c2ccnc3ccccc23)cc1 | 4.61 µM (active) | – |
| O=C(Nc1nc(NC(=O)c2ccco2)n(-c2ccccc2)n1)c1ccccc1 | – | -0.0667% |
| Cc1ccc(/C=C2/NC(=O)N(Cc3ccccc3F)C2=O)s1 | 8.2 µM (active) | – |
| C=CCn1c(SCc2c(C)noc2C)nc2cc(C(=O)O)ccc2c1=O | 17.7 µM (active) | – |
| Cc1c(=O)n(OCc2ccc(Cl)cc2)c2ccccc2[n+]1[O-] | – | -2.47% |
| CCn1c(/C=C/c2ccc([N+](=O)[O-])o2)nc2ccccc2c1=O | 20.6 µM (active) | – |
| O=C(N/N=C/c1ccco1)c1cc(-c2ccncc2)nc2ccccc12 | 11.2 µM (active) | – |
| O=C1/C(=C/c2ccc(N3CCCC3)cc2)NC(=S)N1C1CC1 | 7.31 µM (active) | – |
| Cc1ccc2ccc3c(c2n1)NS(=O)(=O)c1ccc(C(F)(F)F)cc1-3 | 11.6 µM (active) | – |
| O=C1/C(=C/c2ccc(O)cc2)SC(=S)N1Cc1cccnc1 | – | -0.458% |
| COc1cc2c(cc1OC)CN(C(=O)/C=C/c1cccs1)CC2 | 1.25 µM (active) | – |
| CCOC(=O)CSc1nc2c(c(=O)[nH]1)C(C)(CC)Cc1ccccc1-2 (configuration not stated) | 8.2 µM (active) | – |
| CCOc1ccc2nc(N3C(=O)/C(=C/c4ccc(Cl)cc4)NC3=S)sc2c1 | 18.4 µM (active) | – |
| COCCNC(=O)C(=O)Nc1ccc2c(c1)N(S(=O)(=O)c1cccs1)CCC2 | 6.27 µM (active) | – |
| COc1ccccc1-c1cc(NC=O)c2ncc(-c3ccc(S(C)(=O)=O)cc3)n2c1 | 17.7 µM (active) | – |
| COc1cccc(/C(O)=C/c2nc3ccc(C(=O)NCCc4cccc(C)c4)cc3[nH]c2=O)c1 | 13 µM (active) | – |
| CC(C)n1cc(NC(=O)c2cc(-c3ccccc3)on2)cn1 | 5.59 µM (active) | – |
